Results published in PubChem BioAssay.

These compounds were tested on Fibrinogen (Alexa647-labelled) (assay: Alexa647-fibrinogen binding to printed small molecules – biochemical, small-molecule microarray, 635/667 nm fluorescence, artefact control for SMM control-protein annotation, profiling panel (AID 1131;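 also: z-score merges 667 nm fluorescence with per-spot signal-to-noise over triplicate slides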)). Details: fibrinogen-A647 binding fluorescence, higher = more signal.
`COCCOC(=O)N1C(=O)[C@@]2(c3cc(C#CCC(C(=O)OC)C(=O)OC)ccc31)[C@H](c1ccccc1OCCO)N1[C@H](c3ccccc3)[C@H](c3ccccc3)OC(=O)[C@H]1[C@@H]2C(=O)N1CCN(c2ncccn2)CC1` showed a composite z-score of 0.696.
Compound `C=C(CCCC)/C(=C/C[C@@H](OC(=O)c1ccncc1)c1ccc(OCCO)cc1)c1cc(C(=O)OC)ccc1OC` has a composite z-score of -0.117.
With `CCCCN1CC=CC23O[C@@H]4C=CCCOC(=O)C4[C@H]2C(=O)N(CCCCCCO)[C@@H]3C1=O` (stereo not given in full) the composite z-score was -0.796.
For `CN(C)CCCC[C@@H]1NC(=O)[C@H]2C[C@@H](C(=O)NCCCCCCN)[C@@H](c3ccc(O)cc3)N2C1=O`, the composite z-score was 0.977.
`COc1ccc(-c2cc3c(c(-c4ccc(Oc5ccccc5)cc4)n2)[Si](C(C)C)(C(C)C)OC3)cn1` showed a composite z-score of -0.424.

These compounds were tested against Follistatin (Homo sapiens) (UniProt P19883) (assay: FST protein binding to printed compounds – biochemical, small-molecule microarray, 635/667 nm fluorescence, primary screen (AID 1132)). Details: 635 nm fluorescence, higher = more signal.
Chain of Follistatin (Homo sapiens) (P19883 whole entry, looked up): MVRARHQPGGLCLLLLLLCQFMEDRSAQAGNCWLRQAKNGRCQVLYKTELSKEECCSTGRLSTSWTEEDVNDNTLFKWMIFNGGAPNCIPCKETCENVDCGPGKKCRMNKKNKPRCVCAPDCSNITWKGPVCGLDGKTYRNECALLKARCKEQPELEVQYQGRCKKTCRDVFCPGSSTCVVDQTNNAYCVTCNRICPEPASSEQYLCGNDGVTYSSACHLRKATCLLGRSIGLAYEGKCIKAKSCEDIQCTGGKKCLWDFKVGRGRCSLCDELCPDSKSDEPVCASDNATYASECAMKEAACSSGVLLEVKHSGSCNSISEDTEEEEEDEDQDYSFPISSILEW
`CC#CC(=O)Oc1ccccc1C=CC(=O)OCC` showed a composite z-score of 0.036.
`CC(C)CNC(=O)[C@@]1(Cc2ccccc2I)c2ccccc2C(=O)N(C2CCCCC2)[C@H]1c1ccc(CO)cc1` was tested, and the composite z-score was 0.0932.
Compound `O=C(c1ccccc1)N1C(=O)[C@]2(COC(c3ccc(OCCCO)cc3)=N2)Cc2ccccc21` has a composite z-score of 1.4.
For `CC(C)(C)OC(=O)CC[C@]1(C(=O)N2CCOCC2)N=C(c2ccc(OCCCO)cc2)O[C@H]1c1ccccc1N=[N+]=[N-]`, the composite z-score was 1.18.
Compound `COCCOC(=O)N1C(=O)[C@@]2(c3cc(C#CCC(C(=O)OC)C(=O)OC)ccc31)[C@H](c1ccccc1OCCO)N1[C@H](c3ccccc3)[C@H](c3ccccc3)OC(=O)[C@H]1[C@@H]2C(=O)NC[C@H](O)c1ccccc1` has a composite z-score of 1.37.
For `COCCCNC(=O)[C@]1(CCC(=O)OC(C)(C)C)N=C(c2ccc(OCCCO)cc2)O[C@@H]1c1ccccc1CN=[N+]=[N-]`, the composite z-score was 1.28.
`CCOC(=O)C1=C[C@@H](C(C)(C)C)N(S(=O)(=O)c2ccc(C)cc2)[C@H]1c1ccc(F)cc1` gave a composite z-score of 1.05.
`COc1cc(NN2C(C(O)c3ccco3)C=CC3C(=O)N(c4ccccc4)C(=O)C32)cc(OC)c1OC` (stereo not given) showed a composite z-score of 0.363.
`CCC(CC)C(O)C1C=CC2C(=O)NC(=O)C2N1Nc1ccc(Cl)cc1Cl` (stereo not given) was tested, and the composite z-score was 1.14.
`CCCC[C@H]1OB(O)C[C@H]2C1=C(COC)Cn1c(=O)n(-c3ccccc3)c(=O)n12` gave a composite z-score of 0.464.
`C=C(COC)/C(=C/C[C@@H](OC(C)=O)c1ccc(OCCO)cc1)c1cnc2ccccc2c1` was tested, and the composite z-score was 1.41.
`CN(C)C(=O)[C@@]1(CCS(=O)(=O)c2ccccc2)COC(c2ccc(OCCCO)cc2)=N1` was tested, and the composite z-score was 0.66.
Compound `CCCCCCc1nc(-c2ccc(OC)nc2)cc2c1[Si](C(C)C)(C(C)C)O[C@H]2c1ccccc1` has a composite z-score of 0.885.
For `O=C(CS)NCCCCCCNC(=O)[C@@H]1C[C@@H]2C(=O)N[C@@H](Cc3ccccc3)C(=O)N2[C@@H]1c1cccc(OCCO)c1`, the composite z-score was 1.33.
`COC(=O)[C@@]1(Cc2ccc(OC)cc2)[C@H]2c3cc(C(=O)N(C)C)n(Cc4ccc(S(C)(=O)=O)cc4)c3C[C@H]2CN1C(=O)c1ccccc1` showed a composite z-score of 1.11.
`O=C1C[C@@](C(=O)NC2CC2)(c2ccc([N+](=O)[O-])cc2)[C@@H](c2ccc(CO)cc2I)N1C1CCCCC1` gave a composite z-score of 1.24.
`CN1C=C(C(=O)OCCS(C)(=O)=O)C(C(=O)OCCS(C)(=O)=O)=CC(c2ccc(CO)cc2)=CC1C1CC1` (stereo not given) gave a composite z-score of 0.126.
For `O=C1NC(=O)C2C1C=CC(C(O)c1cc(C(F)(F)F)cc(C(F)(F)F)c1)N2Nc1ccccn1` (stereo not given), the composite z-score was 0.89.
`CN(C)CCCCCCNC(=O)[C@@H]1C[C@@H]2C(=O)N[C@@H](Cc3ccccc3)C(=O)N2[C@@H]1c1ccc(O)cc1` gave a composite z-score of 1.44.
With `Cc1nc2cc(Br)ccc2c(=O)o1` the composite z-score was 0.657.
`O=C(NC1CC1)[C@@H]1c2ccccc2C(=O)N(Cc2ccccc2Cl)[C@H]1c1ccc(CO)cc1` showed a composite z-score of 1.33.
For `O[C@@H](Cc1ccccc1)[C@H]1C2C=CCCC=C2CN1Cc1cccc(Cl)c1` (stereo not given in full), the composite z-score was 1.24.
For `COCCOC(=O)N1C(=O)[C@@]2(c3cc(C#CCNC(N)=O)ccc31)[C@H](C(=O)N1CCN(c3ncccn3)CC1)[C@H]1C(=O)O[C@H](c3ccccc3)[C@H](c3ccccc3)N1[C@@H]2c1ccc(OCCO)cc1`, the composite z-score was 1.12.
Work on `COCCOC(=O)N1C(=O)[C@@]2(c3cc(C#CCNC(N)=O)ccc31)[C@H](C(=O)Nc1nc3ccccc3s1)[C@H]1C(=O)O[C@H](c3ccccc3)[C@H](c3ccccc3)N1[C@@H]2c1ccc(OCCO)cc1` yielded a composite z-score of 1.36.
In the case of `CC(C)C(O)C1C=CC2C(=O)N(c3ccccc3)C(=O)C2N1Nc1ccc([N+](=O)[O-])cc1` (stereo not given), the composite z-score is reported as -0.197.
`CCOC(=O)C[C@H]1[C@H](OC(=O)c2ccccc2-c2ccccc2)[C@@H](NC(=O)CC(C)C)c2cc(OCCCO)ccc2N1C(=O)Cc1ccc(OC)cc1` was tested, and the composite z-score was -0.247.
`C=C(CCCC)/C(=C/C[C@H](OC(C)=O)c1ccccc1OCCO)c1cc(C(=O)OC)ccc1OC` was tested, and the composite z-score was 0.0341.
`C=CCC(OC(C)=O)[C@@H]1[C@@H](N(Cc2ccc(-c3ccccc3)cc2)C(=O)Cc2ccc(OC)cc2)c2cc(OCCCO)ccc2N1C(=O)Cc1ccc2ccccc2c1` (stereo not given in full) showed a composite z-score of -0.0399.
For `COc1ccc(CCNC(=O)[C@@]2(Sc3ccc(C)cc3)CC(=O)N(C3Cc4ccccc4C3)[C@@H]2c2ccc(CO)cc2I)cc1`, the composite z-score was -0.816.
Compound `COC(=O)[C@@]1(Cc2ccccc2)N=C(c2ccc(OCCCO)cc2)O[C@H]1c1ccccc1` has a composite z-score of 0.385.
For `COCCOC(=O)N1C(=O)[C@@]2(c3cc(C#CCC(C(=O)OC)C(=O)OC)ccc31)[C@H](c1ccccc1OCCO)N1[C@H](c3ccccc3)[C@H](c3ccccc3)OC(=O)[C@H]1[C@@H]2C(=O)N1CCN(c2ncccn2)CC1`, the composite z-score was 1.38.
In the case of `C=C(CCCC)/C(=C/C[C@@H](OC(=O)c1ccncc1)c1ccc(OCCO)cc1)c1cc(C(=O)OC)ccc1OC`, the composite z-score is reported as 0.641.
Compound `CCCCN1CC=CC23O[C@@H]4C=CCCOC(=O)C4[C@H]2C(=O)N(CCCCCCO)[C@@H]3C1=O` (stereo not given in full) has a composite z-score of 0.0593.
In the case of `CN(C)CCCC[C@@H]1NC(=O)[C@H]2C[C@@H](C(=O)NCCCCCCN)[C@@H](c3ccc(O)cc3)N2C1=O`, the composite z-score is reported as 1.41.
With `COc1ccc(-c2cc3c(c(-c4ccc(Oc5ccccc5)cc4)n2)[Si](C(C)C)(C(C)C)OC3)cn1` the composite z-score was 0.525.
